These results are taken from PubChem BioAssay (Tox21).

Unmarked numbers belong to inactive results. Inconclusive results are not listed. The source made the active and inactive calls. Unless noted, calls come from the whole dose curve; as a rule, active = well fitted curve in the direction sought with a large enough effect in the repeat runs; inconclusive = weak or mixed curves; inactive = no such curve, though single readings can be large; an effect the other way counts as inactive or inconclusive.

A short description of experiment [1]: qHTS assay to identify small molecule agonists of the androgen receptor (AR) signaling pathway in the presence of an antagonist - cell viability counter screen (AID 1259379). For activity change, negative = cytotoxicity: series mostly up to about 92 µM. Note: nearly all actives have a fitted effect of over 25% in size. Note: potency is the fitted concentration of half-maximal effect. In short, it runs like this:
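MDA-kb2 human breast carcinoma cells (stable MMTV-luciferase, AR/GR responsive) were seeded 3,000 cells/well, pre-incubated 5 hr at 37C without CO2, then given 3.0uM nilutamide and compounds at 15 concentrations for 16 hr. Viability was read by CellTiter-Fluor fluorescence.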
Background: In qHTS, concentration-response curves come from the screen itself.

A short description of experiment [2]: qHTS assay to identify small molecule agonists of the estrogen receptor beta (ER-beta) signaling pathway - cell viability counter screen (AID 1259380). Note: nearly all actives have a fitted effect of over 30% in size. Note: potency is the fitted concentration of half-maximal effect. In short, it runs like this:
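ER-beta-UAS-bla HEK293T cells in medium with 2% charcoal-stripped FBS were preincubated 6 hr at 37C, dosed with compound in DMSO for 16 hr, then after the bla read, CellTiter-Glo was added for 30 min at room temperature; luminescence recorded.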

The target in experiment [3] is Androgen receptor (Homo sapiens) (UniProt P10275). Briefly: qHTS assay to identify small molecule agonists of the androgen receptor (AR) signaling pathway in the presence of an antagonist (AID 1259381; calls by dose curve; note: nearly all actives have a fitted effect of over 15% in size). A digest of the protocol: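 MDA-kb2 human breast carcinoma cells carrying an MMTV-luciferase reporter (AR- and GR-responsive) were treated with compounds at 15 concentrations plus 3.0uM final nilutamide for 16hr at 37C without CO2; luminescence was read after ONE-Glo addition.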

Experiment [4] can be described thus: qHTS assay to identify small molecule antagonists of the estrogen receptor beta (ER-beta) signaling pathway - cell viability counter screen (AID 1259382).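 For activity change, negative = cytotoxicity: HEK293T cells carrying ER-beta-UAS-bla reporter stimulated with estradiol; series mostly up to about 92 µM.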 Note: nearly all actives have a fitted effect of over 55% in size. Note: potency is the fitted concentration of half-maximal effect. In short, it runs like this: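 ER-beta-UAS-bla HEK293T cells (2,000/well, 2% charcoal-stripped FBS) were pre-incubated 6 hr at 37C, then given compound plus 1nM final 17-beta-estradiol for 16 hr. Viability was read in the same wells by CellTiter-Glo luminescence after 30 min at room temperature.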

A short description of experiment [5]: qHTS assay to identify small molecule agonists or antagonists of the thyroid stimulating hormone receptor (TSHR) signaling pathway - wild type cell line counter screen (AID 1259384; calls by dose curve). In short, it runs like this:
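Wild-type HEK293 cells were plated 18 h at 37 C/5% CO2, pin-dosed with compound plus Ro20-1724 medium, held 30 min at room temperature, then given cAMP-d2 and anti-cAMP-cryptate; fluorescence was read after 1 h. Fifteen concentrations, triplicate.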

For experiment [6], the target named is Thyrotropin receptor (Homo sapiens) (UniProt P16473). The experiment can be described thus: qHTS assay to identify small molecule antagonists of the thyroid stimulating hormone receptor (TSHR) signaling pathway (AID 1259385; calls by dose curve; note: nearly all actives have a fitted effect of over 20% in size). A digest of the protocol: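 TSHR-HEK293 cells were plated and held 18 h at 37C/5% CO2, then given compound plus Ro20-1724 and stimulated with TSH at 1.5 ng/mL final. After 30 min at room temperature, cAMP was detected with cAMP-d2/anti-cAMP-cryptate (1 h) by fluorescence.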

Experiment [7] in a line: qHTS assay to identify small molecule agonists of the estrogen receptor alpha (ER-alpha) signaling pathway in the presence of an antagonist - cell viability counter screen (AID 1259386).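 Note: series mostly up to about 92 µM; cells exposed to compounds for 22 h at 37 °C before the viability read; nearly all actives have a fitted effect of over 30% in size.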 A digest of the protocol: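 VM7Luc4E2 cells (endogenous full-length ER-alpha, 4×ERE-luciferase) were held 5 days in phenol red-free medium with 10% charcoal-stripped FBS, plated, then given 10.0nM ICI-182,780 and compounds at 15 concentrations for 22hr at 37C; viability read by CellTiter-Fluor fluorescence.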

For experiment [8], the target named is Progesterone receptor (Homo sapiens) (UniProt P06401). Briefly: qHTS assay to identify small molecule agonists of the progesterone receptor (PR) signaling pathway (AID 1346784; calls by dose curve; note: nearly all actives have a fitted effect of over 30% in size). In short, it runs like this:
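PR-UAS-bla HEK 293T cells carrying a UAS-driven beta-lactamase reporter were seeded in medium with 2% charcoal-stripped FBS, preincubated 6 hr at 37C, then exposed to compounds in DMSO for 16 hr; agonism was read by LiveBLAzer B/G FRET fluorescence.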

The target is the same in experiment [9]. The experiment can be described thus: qHTS assay to identify small molecule antagonists of the progesterone receptor (PR) signaling pathway (AID 1346795; active = well fitted inhibition curve with a large enough effect in the signal ratio in the repeat runs, not every such curve was filed as active; the % refers to the signal ratio). A digest of the protocol: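 PR-UAS-bla HEK293T cells carrying a UAS-driven beta-lactamase reporter were plated in medium with 2% charcoal-stripped FBS and rested 6 hr at 37C. Compounds were added with 1 nM R5020 (final) for 16 hr, then FRET substrate loaded 2 hr at room temperature.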

A short description of experiment [10]: qHTS assay to identify small molecule antagonists of the progesterone receptor (PR) signaling pathway - cell viability counter screen (AID 1346798). For activity change, negative = cytotoxicity: series mostly up to about 92 µM. Note: nearly all actives have a fitted effect of over 50% in size. Note: potency is the fitted concentration of half-maximal effect. In short, it runs like this:
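PR-UAS-bla HEK293T cells in medium with 2% charcoal-stripped FBS were treated with compounds plus R5020 for 16 hr at 37C. Cell viability was then read by CellTiter-Glo luminescence after 30 min at room temperature in the same wells.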

A short description of experiment [11]: qHTS assay to identify small molecule antagonists of the TGF-beta/Smad signaling pathway - cell viability counter screen (AID 1346824). Note: nearly all actives have a fitted effect of over 50% in size. A digest of the protocol: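 SBE-bla HEK 293T cells were plated overnight at 37 C, then given compounds in DMSO plus TGF-beta1 (added as 0.25 ng/mL solution) for 5 hr. After the bla read, CellTiter-Glo was added to the same wells and luminescence read after 30 min at room temperature.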

A short description of experiment [12]: qHTS assay to identify small molecule agonists of the TGF-beta/Smad signaling pathway - cell viability counter screen (AID 1346829). Note: top concentration of the series differs between compounds; nearly all actives have a fitted effect of over 45% in size. A digest of the protocol:
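Tox21 qHTS format: SBE-bla HEK 293T cells treated with DMSO-dissolved compounds for 5 hr; CellTiter-Glo luminescence after 30 min at room temperature.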

A short description of experiment [13]: qHTS assay to identify small molecule agonists of the TGF-beta/Smad signaling pathway (AID 1346859; active = well fitted activation curve with a large enough effect in the signal ratio in the repeat runs, not every such curve was filed as active; the % refers to the signal ratio; note: series mostly up to about 77 µM). A digest of the protocol: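 HEK 293T cells stably carrying a beta-lactamase reporter driven by the Smad binding element were seeded overnight, exposed to DMSO-dissolved compounds for 5 hr at 37 C, 5% CO2, then loaded with FRET substrate for 2 hr at room temperature.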

Experiment [14] has as its target Thyrotropin-releasing hormone receptor (Homo sapiens) (UniProt P34981). Briefly: qHTS assay to identify small molecule antagonists of the thyrotropin-releasing hormone receptor (TRHR) signaling pathway (AID 1346877; active = well fitted inhibition curve with a large enough effect in the repeat runs, not every such curve was filed as active; note: series mostly up to about 51 µM). In short, it runs like this: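 TRHR-expressing HEK293 cells were seeded, cultured 18 h at 37 °C, then loaded with calcium dye for 2 h. Compounds were pre-incubated 5 min at room temperature before 1 nM TRH (final) was added, and kinetic fluorescence was recorded for 3 min.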

Experiment [15] shares this target. The experiment can be described thus: qHTS assay to identify small molecule agonists of the thyrotropin-releasing hormone receptor (TRHR) signaling pathway (AID 1346891; calls by dose curve; note: series mostly up to about 58 µM). In short, it runs like this: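 TRHR-expressing HEK293 cells were plated 18 h at 37 °C/5% CO2, loaded with calcium dye 2 h at 37 °C, then given compound in DMSO; fluorescence was read kinetically for 3 min at 1 s intervals.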

The nature of experiment [16]: Human pregnane X receptor (PXR) small molecule agonists, qHTS cell viability counter screen (AID 1346977). Note: nearly all actives have a fitted effect of over 50% in size. In short, it runs like this: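 PXR-Luc HepG2 cells in medium with 5% charcoal-stripped FBS were pre-incubated 5hr, then exposed to compounds for 24hr at 37C. Viability was read in the same wells by CellTiter-Fluor fluorescence, reagent added after 23hr with a 1hr incubation.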

A short description of experiment [17]: Caspase-3/7 induction in HepG2 cells by small molecules, qHTS assay (AID 1346978). Note: nearly all actives have a fitted effect of over 15% in size. In short, it runs like this:
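Wild-type HepG2 cells (2,000/well) were settled 5 h at 37 C, 5% CO2, then exposed to compounds in DMSO for 17 h. Caspase-3/7 activity was read by luminescence 30 min after adding Caspase-Glo 3/7 reagent at room temperature.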

Experiment [18] is described as follows: Caspase-3/7 induction in CHO-K1 cells by small molecules, qHTS cell viability counter screen (AID 1346979). Note: nearly all actives have a fitted effect of over 35% in size. Note: potency is the fitted concentration of half-maximal effect. A digest of the protocol:
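Wild-type CHO-K1 cells were seeded at 1,500 per well, rested 5hr at 37 C, then exposed to compounds in DMSO. After 16hr, CellTiter-Fluor reagent was added and fluorescence read 1hr later as the viability measure.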

Experiment [19] is described as follows: qHTS assay to identify small molecule agonists of the progesterone receptor (PR) signaling pathway - cell viability counter screen (AID 1346799; calls by dose curve; note: nearly all actives have a fitted effect of over 45% in size; note: potency is the fitted concentration of half-maximal effect). In short, it runs like this: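 PR-UAS-bla HEK293T cells, 3,000 per well in medium with 2% charcoal-stripped FBS, were preincubated 6 hr at 37C, then exposed to compounds for 16 hr; viability was read as CellTiter-Glo luminescence after 30 min at room temperature.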

Experiment [20] deals with Estrogen receptor (Homo sapiens) (UniProt P03372). The experiment can be described thus: qHTS assay to identify small molecule agonists of the estrogen receptor alpha (ER-alpha) signaling pathway in the presence of an antagonist (AID 1259383; calls by dose curve; note: top concentration of the series differs between compounds; nearly all actives have a fitted effect of over 15% in size). A digest of the protocol:
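VM7Luc4E2 cells (endogenous full-length ER-alpha, 4×ERE-luciferase) were precultured 5 days in phenol red-free medium with 10% charcoal-stripped FBS, given 10.0nM ICI-182,780 (final), then treated with compounds at 15 concentrations for 22hr at 37C; luminescence read with ONE-Glo.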
% is set by controls: 0 for no effect and ±100 for the full control effect.

Androgen receptor (Homo sapiens), sequence (P10275 whole entry, looked up): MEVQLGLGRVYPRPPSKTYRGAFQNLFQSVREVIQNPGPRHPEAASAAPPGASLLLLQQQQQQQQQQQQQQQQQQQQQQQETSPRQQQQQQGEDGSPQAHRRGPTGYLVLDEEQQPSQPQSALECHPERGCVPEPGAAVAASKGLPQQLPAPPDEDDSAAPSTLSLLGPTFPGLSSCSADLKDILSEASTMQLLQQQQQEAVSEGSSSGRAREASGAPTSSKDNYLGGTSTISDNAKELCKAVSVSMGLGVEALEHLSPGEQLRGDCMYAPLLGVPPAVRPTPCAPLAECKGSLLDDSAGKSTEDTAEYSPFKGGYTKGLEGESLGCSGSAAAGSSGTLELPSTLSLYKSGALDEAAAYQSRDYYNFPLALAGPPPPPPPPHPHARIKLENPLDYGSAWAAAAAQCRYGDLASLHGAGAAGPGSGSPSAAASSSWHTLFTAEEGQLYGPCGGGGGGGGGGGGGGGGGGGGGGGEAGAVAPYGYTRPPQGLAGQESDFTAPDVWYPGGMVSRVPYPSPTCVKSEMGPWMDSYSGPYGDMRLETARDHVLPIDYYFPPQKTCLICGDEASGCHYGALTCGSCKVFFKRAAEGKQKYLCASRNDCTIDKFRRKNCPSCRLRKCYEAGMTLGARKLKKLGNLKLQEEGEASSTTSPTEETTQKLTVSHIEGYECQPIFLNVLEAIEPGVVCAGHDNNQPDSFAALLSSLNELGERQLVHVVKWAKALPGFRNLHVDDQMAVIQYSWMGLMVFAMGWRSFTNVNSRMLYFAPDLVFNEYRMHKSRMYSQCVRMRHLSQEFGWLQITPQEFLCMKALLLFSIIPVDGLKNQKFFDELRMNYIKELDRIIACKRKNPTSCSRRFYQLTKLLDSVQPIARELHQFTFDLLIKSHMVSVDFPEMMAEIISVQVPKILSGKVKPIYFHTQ
Thyrotropin-releasing hormone receptor (Homo sapiens), sequence (P34981 whole entry, looked up): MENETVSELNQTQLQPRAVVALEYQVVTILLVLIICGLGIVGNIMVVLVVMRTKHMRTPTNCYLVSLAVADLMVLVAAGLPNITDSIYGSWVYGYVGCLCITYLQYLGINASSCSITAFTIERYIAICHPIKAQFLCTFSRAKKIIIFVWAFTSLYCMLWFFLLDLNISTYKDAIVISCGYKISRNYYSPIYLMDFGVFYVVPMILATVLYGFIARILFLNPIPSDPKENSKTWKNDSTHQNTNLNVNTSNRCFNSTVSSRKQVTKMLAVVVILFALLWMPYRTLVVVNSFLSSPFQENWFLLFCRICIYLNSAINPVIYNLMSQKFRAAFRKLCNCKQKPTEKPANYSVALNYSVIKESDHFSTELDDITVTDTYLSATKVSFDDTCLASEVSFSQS
Progesterone receptor (Homo sapiens), sequence (P06401 whole entry, looked up): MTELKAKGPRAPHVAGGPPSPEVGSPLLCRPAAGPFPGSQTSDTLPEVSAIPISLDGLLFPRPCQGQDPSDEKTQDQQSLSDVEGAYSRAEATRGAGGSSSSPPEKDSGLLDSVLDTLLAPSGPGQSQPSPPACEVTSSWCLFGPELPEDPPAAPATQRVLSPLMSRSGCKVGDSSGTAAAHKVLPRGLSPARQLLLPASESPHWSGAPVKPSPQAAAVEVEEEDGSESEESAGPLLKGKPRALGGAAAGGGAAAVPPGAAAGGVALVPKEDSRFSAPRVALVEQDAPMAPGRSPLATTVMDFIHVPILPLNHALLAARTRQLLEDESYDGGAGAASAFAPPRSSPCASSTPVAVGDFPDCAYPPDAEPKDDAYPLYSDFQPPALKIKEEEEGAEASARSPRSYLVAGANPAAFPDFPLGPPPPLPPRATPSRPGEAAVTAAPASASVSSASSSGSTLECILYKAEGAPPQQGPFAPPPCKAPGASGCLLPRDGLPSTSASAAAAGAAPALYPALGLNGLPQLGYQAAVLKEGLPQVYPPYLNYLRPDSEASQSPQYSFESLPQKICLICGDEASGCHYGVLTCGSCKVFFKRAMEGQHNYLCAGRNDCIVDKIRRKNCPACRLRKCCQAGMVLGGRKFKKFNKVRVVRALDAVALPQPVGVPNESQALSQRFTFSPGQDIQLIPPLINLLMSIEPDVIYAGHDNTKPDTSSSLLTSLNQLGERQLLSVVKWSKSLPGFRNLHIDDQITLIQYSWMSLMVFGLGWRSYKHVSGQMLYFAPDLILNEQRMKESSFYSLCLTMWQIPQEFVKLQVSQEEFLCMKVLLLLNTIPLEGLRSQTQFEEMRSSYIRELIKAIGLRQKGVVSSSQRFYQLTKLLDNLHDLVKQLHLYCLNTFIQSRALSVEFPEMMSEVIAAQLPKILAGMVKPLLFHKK
Thyrotropin receptor (Homo sapiens), sequence (P16473 whole entry, looked up): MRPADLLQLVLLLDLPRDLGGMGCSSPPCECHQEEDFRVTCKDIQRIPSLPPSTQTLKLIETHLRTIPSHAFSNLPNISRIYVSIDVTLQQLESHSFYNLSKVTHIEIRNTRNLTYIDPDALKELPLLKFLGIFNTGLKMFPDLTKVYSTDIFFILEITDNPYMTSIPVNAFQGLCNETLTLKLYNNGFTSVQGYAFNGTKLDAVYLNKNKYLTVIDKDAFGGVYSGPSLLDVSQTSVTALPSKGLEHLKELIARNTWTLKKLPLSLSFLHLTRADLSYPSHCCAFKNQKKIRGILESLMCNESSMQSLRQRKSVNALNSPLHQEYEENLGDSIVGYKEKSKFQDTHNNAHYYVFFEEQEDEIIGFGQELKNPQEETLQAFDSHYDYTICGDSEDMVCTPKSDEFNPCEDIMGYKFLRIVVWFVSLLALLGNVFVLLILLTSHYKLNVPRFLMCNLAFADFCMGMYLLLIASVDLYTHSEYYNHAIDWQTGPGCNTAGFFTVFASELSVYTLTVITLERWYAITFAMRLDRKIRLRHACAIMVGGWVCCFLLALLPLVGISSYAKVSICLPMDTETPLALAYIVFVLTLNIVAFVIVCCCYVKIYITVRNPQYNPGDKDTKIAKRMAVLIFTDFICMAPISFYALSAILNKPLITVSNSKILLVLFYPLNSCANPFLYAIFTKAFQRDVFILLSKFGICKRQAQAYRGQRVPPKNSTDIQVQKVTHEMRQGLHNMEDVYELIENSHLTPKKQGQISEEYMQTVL
Estrogen receptor (Homo sapiens), sequence (P03372 whole entry, looked up): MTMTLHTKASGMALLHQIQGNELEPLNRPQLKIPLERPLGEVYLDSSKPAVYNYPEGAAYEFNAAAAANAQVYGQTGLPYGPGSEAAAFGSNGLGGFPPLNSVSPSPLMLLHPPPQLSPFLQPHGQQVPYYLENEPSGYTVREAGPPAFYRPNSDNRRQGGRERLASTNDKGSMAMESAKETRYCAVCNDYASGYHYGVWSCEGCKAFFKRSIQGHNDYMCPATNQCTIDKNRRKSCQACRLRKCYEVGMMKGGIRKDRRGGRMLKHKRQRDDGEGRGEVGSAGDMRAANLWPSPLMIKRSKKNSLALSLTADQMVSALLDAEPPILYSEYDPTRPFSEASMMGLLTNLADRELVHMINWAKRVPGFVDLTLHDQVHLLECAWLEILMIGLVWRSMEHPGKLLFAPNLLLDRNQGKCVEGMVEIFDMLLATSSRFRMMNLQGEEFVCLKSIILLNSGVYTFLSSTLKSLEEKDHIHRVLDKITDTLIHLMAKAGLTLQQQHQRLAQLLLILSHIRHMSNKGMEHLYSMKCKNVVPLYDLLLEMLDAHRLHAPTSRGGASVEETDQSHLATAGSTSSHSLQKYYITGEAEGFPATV

Take `CCc1cccc(C)c1N(C(=O)CS(=O)(=O)O)C(C)COC` (centres undefined): the Potency entry in experiment [1], in [2], in experiment [3], in experiment [4], in experiment [5] and in experiment [6] was “inactive” throughout. Also, the Potency entry in [7], in experiment [9], in [10], in experiment [11], in experiment [12] and in experiment [14] was “inactive” throughout. The Potency entry in experiment [15], in experiment [16], in experiment [17] and in experiment [18] was “inactive” throughout. The call in experiment [8] and in experiment [13] was inactive.

Consider `Nc1ccc2c(S(=O)(=O)O)cccc2c1S(=O)(=O)O`, for which the Potency entry in experiment [1], in experiment [2], in experiment [3], in experiment [4], in experiment [5] and in experiment [6] was “inactive” throughout. For the same compound, the Potency entry in experiment [7], in [9], in experiment [10], in experiment [19], in experiment [11] and in [12] was “inactive” throughout. The Potency result in experiment [14], in experiment [15], in experiment [16] and in experiment [17] was “inactive” in each case. The compound was classed as inactive in [8] and in experiment [13].

For `O=C(O)CN(CCCN(CC(=O)O)CC(=O)O)CC(=O)O`, the activity change, negative = cytotoxicity in [1] was -2.17% [at 19 µM]; in experiment [2], -20.5% [at 19 µM]; in experiment [7], -13.1% [at 19 µM]; in experiment [10], -17.6% [at 18.9 µM]; in [19] it was -13.8% [at 19 µM]; in experiment [12], -5.77% [at 15.8 µM]. In addition, the activation in experiment [3] was 1.23% [at 19 µM]; in experiment [20], -0.204% [at 19 µM]; in [8], 8.3% [at 19 µM]; in [13], 0.66% [at 15.8 µM]; in experiment [15], 0.0527% [at 11.8 µM]. In experiment [5], the cAMP activity change was 0.161% [at 18.9 µM, active compounds read high]. Also, the activity change, negative = inhibition was 1.63% [at 19 µM] in experiment [6] and -17.6% [at 18.9 µM] in experiment [9]. Also, the viability change, negative = cytotoxic in experiment [11] was 5.13% [at 15.8 µM]. Also, the activity, negative = inhibition in experiment [14] is -1.06% [at 10.5 µM]. The caspase activation in [17] is 0.754% [at 19 µM]. The Potency in experiment [18] was 11.6 µM (active).

Regarding `O=[N+]([O-])c1ccc(CO)cc1`, the Potency result in experiment [1], in experiment [2], in experiment [3], in experiment [4], in [7] and in [9] was “inactive” each time. The Potency entry in experiment [10], in [19], in [11], in experiment [12], in experiment [14] and in experiment [15] was “inactive” throughout. For the same compound, the Potency entry in experiment [16], in [17] and in experiment [18] was “inactive” each time. For the same compound, the compound was classed as inactive in experiment [8] and in experiment [13].

With `Cc1cc(C)c(O)c(C(C)(C)C)c1`, the Potency result in experiment [1], in experiment [2], in [3], in experiment [4], in experiment [5] and in [6] was “inactive” each time. In addition, the Potency result in experiment [7], in experiment [9], in [10], in experiment [19], in experiment [11] and in experiment [12] was “inactive” each time. Besides, the Potency result in experiment [16] is “inactive”. Moreover, the outcome in [8] and in experiment [13] was inactive.

`CN(C[C@@H](CC[N+]12CCC(C3CCCCC3)(CC1)CC2)c1ccc(Cl)c(Cl)c1)C(=O)c1cc(C(F)(F)F)cc(C(F)(F)F)c1`: the Potency was 68.6 µM (active) in experiment [1]; 30.6 µM (active) in [2]; 17.2 µM (active) in experiment [4]; 27.3 µM (active) in experiment [10]; 13.7 µM (active) in experiment [19]; 61.1 µM (active) in [18]. The Potency result in experiment [3], in experiment [5], in [6], in [11], in experiment [14] and in experiment [15] was “inactive” in each case. Also, the Potency result in [17] is “inactive”.

`CC1CCC(C(C)(C)O)CC1` (centres undefined): the Potency result in [1], in experiment [2], in experiment [3], in [4], in experiment [7] and in experiment [10] was “inactive” throughout. Also, the Potency result in experiment [11], in [12], in [14], in [15], in experiment [16] and in experiment [17] was “inactive” throughout. Besides, in experiment [18], the Potency result is “inactive”. For the same compound, the outcome in experiment [8] and in [13] was inactive.
